Screen size: about 5,500 compounds; about 2,000 (36%) were called active. Another 18% or so got no clear call; they are omitted. Rule as the data show it: active = normalized growth mostly below about 0.91 (no sharp cut-off); inconclusive = no clear call, values can overlap the other calls; inactive = mostly above about 0.92. The list shows a part of the results.
Assay: chemical genetic growth profiling, strain panel (AID 1159580);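 also: tested at 20 µM; growth read once vehicle control cultures reached saturation at 30 °C; 1 = growth at the plate median or of vehicle wells; lower values mean less growth of the strain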
Conditions: growth OD

Measured: normalized growth

CCC(C(=O)O)c1ccccc1 (configuration not stated)
inactive: S. cerevisiae deletion strains, locus YJR075W, strain HOC1, hits give low values 1 | S. cerevisiae deletion strains, locus YKL009W, strain mrt4, hits give low values 1.01 | S. cerevisiae deletion strains, locus YKL068W, hits give low values 0.976 | S. cerevisiae deletion strains, locus YKL085W, strain MDH1 (second series), hits give low values 0.981 | S. cerevisiae deletion strains, locus YKL085W, strain MDH1, hits give low values 0.981 | S. cerevisiae deletion strains, locus YKL160W, strain elf1, hits give low values 0.996 | S. cerevisiae deletion strains, locus YKL190W, strain CNB1, hits give low values 1.01 | S. cerevisiae deletion strains, locus YKR001C, strain vps1, hits give low values 0.987 | S. cerevisiae deletion strains, locus YKR026C, strain gcn3, hits give low values 0.99 | S. cerevisiae deletion strains, locus YKR091W, strain srl3, hits give low values 0.99 | S. cerevisiae deletion strains, locus YLL001W, strain dnm1, hits give low values 0.986 | S. cerevisiae deletion strains, locus YLL026W, hits give low values 0.977 | S. cerevisiae deletion strains, locus YLL041C, strain sdh2, hits give low values 1 | S. cerevisiae deletion strains, locus YLR027C, strain aat2, hits give low values 1 | S. cerevisiae deletion strains, locus YLR039C, strain RIC1, hits give low values 0.958 | S. cerevisiae deletion strains, locus YLR058C, strain SHM2, hits give low values 1 | S. cerevisiae deletion strains, locus YLR102C, strain apc9, hits give low values 0.995 | S. cerevisiae deletion strains, locus YLR113W, strain HOG1, hits give low values 0.912 | S. cerevisiae deletion strains, locus YLR221C, strain rsa3, hits give low values 0.992 | S. cerevisiae deletion strains, locus YLR258W, strain gsy2, hits give low values 1 | S. cerevisiae deletion strains, locus YLR262C, strain YPT6 (second series), hits give low values 1.01 | S. cerevisiae deletion strains, locus YLR262C, strain YPT6, hits give low values 0.966 | S. cerevisiae deletion strains, locus YLR268W, strain sec22, hits give low values 1.01 | S. cerevisiae deletion strains, locus YLR320W, strain mms22, hits give low values 0.989 | S. cerevisiae deletion strains, locus YLR330W, strain CHS5, hits give low values 1 | S. cerevisiae deletion strains, locus YLR342W, strain FKS1 (second series), hits give low values 0.994 | S. cerevisiae deletion strains, locus YLR342W, strain FKS1, hits give low values 0.998 | S. cerevisiae deletion strains, locus YLR357W, strain rsc2, hits give low values 0.951 | S. cerevisiae deletion strains, locus YLR370C, strain arc18, hits give low values 0.977 | S. cerevisiae deletion strains, locus YLR371W, strain rom2, hits give low values 1.01 | S. cerevisiae deletion strains, locus YLR384C, strain iki3, hits give low values 0.97 | S. cerevisiae deletion strains, locus YLR418C, strain cdc73, hits give low values 1.03 | S. cerevisiae deletion strains, locus YML016C, strain PPZ1, hits give low values 1 | S. cerevisiae deletion strains, locus YML032C, strain rad52, hits give low values 0.997 | S. cerevisiae deletion strains, locus YML120C, strain ndi1, hits give low values 0.979 | S. cerevisiae deletion strains, locus YML124C, strain tub3, hits give low values 1 | S. cerevisiae deletion strains, locus YMR058W, strain fet3, hits give low values 0.986 | S. cerevisiae deletion strains, locus YMR078C, strain ctf18, hits give low values 0.996 | S. cerevisiae deletion strains, locus YMR125W, strain sto1, hits give low values 0.977 | S. cerevisiae deletion strains, locus YMR129W, hits give low values 0.992 | S. cerevisiae deletion strains, locus YMR205C, strain PFK2, hits give low values 0.996 | S. cerevisiae deletion strains, locus YMR223W, strain ubp8, hits give low values 1 | S. cerevisiae deletion strains, locus YMR231W, strain pep5, hits give low values 0.992 | S. cerevisiae deletion strains, locus YMR263W, strain SAP30, hits give low values 1.01 | S. cerevisiae deletion strains, locus YMR307W, strain GAS1, hits give low values 1.07 | S. cerevisiae deletion strains, locus YNL067W, strain RPL9B, hits give low values 1.03 | S. cerevisiae deletion strains, locus YNL071W, strain lat1, hits give low values 0.989 | S. cerevisiae deletion strains, locus YNL128W, strain TEP1, hits give low values 1.02 | S. cerevisiae deletion strains, locus YNL153C, strain GIM3, hits give low values 1 | S. cerevisiae deletion strains, locus YNL183C, strain NPR1, hits give low values 0.905 | S. cerevisiae deletion strains, locus YNL209W, strain ssb2, hits give low values 0.989 | S. cerevisiae deletion strains, locus YNL233W, strain BNI4, hits give low values 0.999 | S. cerevisiae deletion strains, locus YNL248C, strain rpa49, hits give low values 0.984 | S. cerevisiae deletion strains, locus YNL250W, strain rad50, hits give low values 0.975 | S. cerevisiae deletion strains, locus YNL271C, strain bni1, hits give low values 0.988 | S. cerevisiae deletion strains, locus YNL298W, strain CLA4, hits give low values 0.989 | S. cerevisiae deletion strains, locus YNL307C, strain MCK1, hits give low values 0.999 | S. cerevisiae deletion strains, locus YNL322C, strain KRE1 (second series), hits give low values 0.972 | S. cerevisiae deletion strains, locus YNL322C, strain KRE1, hits give low values 1 | S. cerevisiae deletion strains, locus YNR049C, strain mso1, hits give low values 1.01 | S. cerevisiae deletion strains, locus YNR052C, strain pop2, hits give low values 0.99 | S. cerevisiae deletion strains, locus YOL006C, strain TOP1, hits give low values 1.03 | S. cerevisiae deletion strains, locus YOL012C, strain htz1 2.17 | S. cerevisiae deletion strains, locus YOL147C, strain pex11, hits give low values 0.998 | S. cerevisiae deletion strains, locus YOR001W, strain rrp6, hits give low values 0.974 | S. cerevisiae deletion strains, locus YOR061W, strain CKA2, hits give low values 1 | S. cerevisiae deletion strains, locus YOR069W, strain VPS5, hits give low values 1 | S. cerevisiae deletion strains, locus YOR070C, strain gyp1, hits give low values 0.976 | S. cerevisiae deletion strains, locus YOR080W, strain dia2, hits give low values 0.984 | S. cerevisiae deletion strains, locus YOR083W, strain WHI5, hits give low values 0.994 | S. cerevisiae deletion strains, locus YOR106W, strain vam3, hits give low values 0.989 | S. cerevisiae deletion strains, locus YOR136W, strain idh2, hits give low values 1.01 | S. cerevisiae deletion strains, locus YOR144C, strain elg1, hits give low values 0.999 | S. cerevisiae deletion strains, locus YOR184W, strain ser1, hits give low values 0.992 | S. cerevisiae deletion strains, locus YOR231W, strain MKK1, hits give low values 0.951 | S. cerevisiae deletion strains, locus YOR265W, strain rbl2, hits give low values 1 | S. cerevisiae deletion strains, locus YOR270C, strain vph1, hits give low values 1.02 | S. cerevisiae deletion strains, locus YOR290C, strain snf2, hits give low values 0.976 | S. cerevisiae deletion strains, locus YOR316C, strain cot1, hits give low values 1 | S. cerevisiae deletion strains, locus YPL051W, strain arl3, hits give low values 0.964 | S. cerevisiae deletion strains, locus YPL055C, strain LGE1, hits give low values 1.03 | S. cerevisiae deletion strains, locus YPL078C, strain atp4, hits give low values 0.974 | S. cerevisiae deletion strains, locus YPL106C, strain sse1, hits give low values 0.97 | S. cerevisiae deletion strains, locus YPL240C, strain hsp82, hits give low values 0.988 | S. cerevisiae deletion strains, locus YPL241C, strain CIN2, hits give low values 1.01 | S. cerevisiae deletion strains, locus YPL256C, strain CLN2, hits give low values 0.907 | S. cerevisiae deletion strains, locus YPR119W, strain clb2, hits give low values 0.994 | S. cerevisiae deletion strains, locus YPR141C, strain kar3, hits give low values 0.976 | S. cerevisiae deletion strains, locus YPR163C, strain tif3, hits give low values 1 | S. cerevisiae deletion strains, locus YPR167C, strain met16, hits give low values 0.999 | S. cerevisiae deletion strains, strain wtn01, hits give low values 0.999 | S. cerevisiae strains, strain wild type, hits give low values 1

From PubChem BioAssay AID1159580 (chemical genetic matrix, 2015)
